{
  "source": "PubChem BioAssay (NCATS)",
  "key": {"HEK293T": {"tested_on": "HEK293T", "experiment": "qHTS assay to identify novel small-molecules to repurpose for Merkel cell carcinoma treatment (AID 1296009); further: nearly all actives have a fitted effect of over 60% in size", "conditions": "MCC and control cell lines, CellTiter-Glo viability, 72 h; at 44.8 µM (top of the series) unless noted", "outline": "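Cells exposed to NPC (8-point) and MIPE (11-point) compound dilutions for 72 hr at 37 degree celsius; viability read by CellTiter-Glo luminescence, normalized to no-cell and DMSO in-plate controls.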"}, "[1]": {"tested_on": "Zika virus NS2B-NS3 protease (linked construct)", "experiment": "Confirmatory screen NINDS AMC qHTS for Zika virus inhibitors (AID 1347152); further: potency means the concentration at half of the fitted maximal effect; nearly all actives have a fitted effect of over 70% in size", "outline": "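In this dose-response qHTS, AMC release from 10 microM Bz-Nle-KRR-AMC by 1 nM linked protease is measured over 15 minutes (about 20% conversion) at pH 8.0. Percent inhibition is fitted to a 4-parameter Hill curve.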"}, "[2]": {"experiment": "Confirmatory screen GU Rhodamine qHTS for Zika virus inhibitors qHTS (AID 1347157); further: potency means the concentration at half of the fitted maximal effect; nearly all actives have a fitted effect of over 70% in size", "outline": "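Percent inhibition derives from the 15-min fluorescence change (ex 480, em 540 nm), normalized to no-enzyme and no-inhibitor wells. Reactions contained 25 nM NS2B-NS3 complex and 1.5 microM substrate in 10 mM Tris-HCl pH 8.0.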"}, "[3]": {"experiment": "Confirmatory screen NINDS Rhodamine qHTS for Zika virus inhibitors (AID 1347161); further: potency means the concentration at half of the fitted maximal effect; nearly all actives have a fitted effect of over 60% in size", "outline": "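Single-chain NS2B-NS3 protease, 25 nM, pH 8.0; compounds preincubated 15 min. Activity: Rhodamine110 release from 1.5 microM substrate over 15 min, room temperature, data fitted to 4-parameter Hill.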"}, "[4]": {"tested_on": "Zika virus NS2B-NS3 protease (linked)", "experiment": "384 well plate NINDS AMC confirmatory qHTS for Zika virus inhibitors (AID 1347163); further: potency means the concentration at half of the fitted maximal effect; nearly all actives have a fitted effect of over 50% in size", "conditions": "Recombinant NS2B-NS3 protease, Ac-VKTGKR-AMC fluorescence", "outline": "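Linked protease 5/30/60 nM final; cpds up to 1 mM final, ~15 min preinc. Substrate Ac-VKTGKR-AMC 30 microM final. RT, dark, 25 min; FI ex 355/em 460; normalized to no-enzyme/no-inhibitor ctrls.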"}, "[5]": {"tested_on": "Zika virus NS2B-NS3 protease (linked construct)", "experiment": "384 well plate NINDS Rhodamine confirmatory qHTS for Zika virus inhibitors (AID 1347164); further: potency means the concentration at half of the fitted maximal effect; nearly all actives have a fitted effect of over 65% in size", "outline": "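Compounds are incubated about 15 minutes with linked protease (5, 30 or 60 nM final). Rhodamine 110-tagged Ac-LKRR substrate (10 microM final) is added and fluorescence measured after 25 minutes.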"}, "[6]": {"experiment": "Confirmatory qHTS to identify inhibitors of SARS-CoV-2 cell entry (AID 1645844; calls by dose curve; further: potency means the concentration at half of the fitted maximal effect; nearly all actives have a fitted effect of over 45% in size)", "outline": "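HEK293-ACE2 cells (Expi293F stably expressing human ACE2) were pretreated with compounds for 1 hr at 37C, then infected with MLV-based particles carrying Wuhan-Hu-1 spike (C-terminal 19-aa truncation). Luciferase luminescence read after 48 hr; normalized to spike PP (100%) and bald PP (0%).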"}, "[7]": {"experiment": "qHTS assay to identify inhibitors of the type 1 interferon - major histocompatibility complex class I in skeletal muscle: Counter screen cell viability and HiBit confirmation (AID 1347412); further: on the % scale 0 is the no-effect control and ±100 the full control effect; nearly all actives have a fitted effect of over 60% in size", "conditions": "iHSKM muscle cells + IFN-b, HiBiT or CellTiter-Glo, 24 h; Potency: HiBiT; Viability, at 45.9 µM (top of the series)", "outline": "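Myoblasts (C25cl48, HLA-B HiBiT) seeded in medium without dexamethasone, IFN-b 4 ng/ml added except unstimulated columns; 1 hr later compounds pinned (12-pt 1:3, top 46 uM final). Incubated 24 hrs, lysed 10 min, luminescence measured.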"}, "[8]": {"experiment": "NCATS anti-infectives library activity on the primary C. elegans qHTS viability assay (AID 1745855; calls by dose curve; further: potency means the concentration at half of the fitted maximal effect)", "outline": "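Viability is taken from GFP fluorescence of PE254-GFP-FLuc C. elegans imaged by laser cytometry over 7 days. Ten L1 worms per well grow at 21 °C on TOP10 E. coli capsules with titrated compound; levamisole marks toxicity.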"}, "[9]": {"experiment": "Cell Viability - LYMP2-001 (AID 921);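 further: 0% = DMSO only and full inhibition = tetraoctylammonium bromide control wells; nearly all actives have a fitted effect of over 70% in size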", "outline": "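qHTS, 1536-well; lymphoblastoid cells, 24 hr compound, 37 C; ATP by CellTiter-Glo, 30 min RT; luminescence; Hill-fit AC50.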"}, "[10]": {"molecular_target": "Estrogen receptor (Homo sapiens) (UniProt P03372)", "sequence (P03372 whole entry, looked up)": "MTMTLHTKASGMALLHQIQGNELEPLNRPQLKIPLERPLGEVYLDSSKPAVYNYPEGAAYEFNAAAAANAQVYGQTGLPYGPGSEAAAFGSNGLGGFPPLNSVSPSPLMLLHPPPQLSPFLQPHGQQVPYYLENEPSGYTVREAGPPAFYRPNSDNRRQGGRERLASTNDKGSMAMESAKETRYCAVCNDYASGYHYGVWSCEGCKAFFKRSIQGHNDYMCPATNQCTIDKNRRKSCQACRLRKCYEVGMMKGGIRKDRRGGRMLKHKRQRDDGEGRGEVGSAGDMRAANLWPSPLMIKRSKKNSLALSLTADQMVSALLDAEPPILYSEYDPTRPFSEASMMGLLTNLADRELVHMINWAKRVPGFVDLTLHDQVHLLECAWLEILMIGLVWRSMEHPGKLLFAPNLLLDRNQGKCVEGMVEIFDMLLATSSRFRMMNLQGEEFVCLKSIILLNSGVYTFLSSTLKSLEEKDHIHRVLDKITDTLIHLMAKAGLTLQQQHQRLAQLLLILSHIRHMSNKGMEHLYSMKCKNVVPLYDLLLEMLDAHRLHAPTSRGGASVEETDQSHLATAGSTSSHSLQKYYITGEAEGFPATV", "experiment": "qHTS assay for small molecule antagonists of estrogen receptor alpha signaling (AID 588513; active means well fitted curve in the direction sought with a large enough effect in the signal ratio, with a control signal flat, not every such curve was filed as active; the % refers to the signal ratio; further: on the % scale 0 is the no-effect control and ±100 the full control effect)", "outline": "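Cells were plated at 5000/well and incubated 4 h at 37 C. Compounds were added as 1:2 dilution series, duplicates. 17-beta-estradiol (0.5nM final) was added for 18 h before CCF4 detection.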"}, "[11]": {"molecular_target": "Bile acid receptor (Homo sapiens) (UniProt Q96RI1)", "sequence (Q96RI1 whole entry, looked up)": "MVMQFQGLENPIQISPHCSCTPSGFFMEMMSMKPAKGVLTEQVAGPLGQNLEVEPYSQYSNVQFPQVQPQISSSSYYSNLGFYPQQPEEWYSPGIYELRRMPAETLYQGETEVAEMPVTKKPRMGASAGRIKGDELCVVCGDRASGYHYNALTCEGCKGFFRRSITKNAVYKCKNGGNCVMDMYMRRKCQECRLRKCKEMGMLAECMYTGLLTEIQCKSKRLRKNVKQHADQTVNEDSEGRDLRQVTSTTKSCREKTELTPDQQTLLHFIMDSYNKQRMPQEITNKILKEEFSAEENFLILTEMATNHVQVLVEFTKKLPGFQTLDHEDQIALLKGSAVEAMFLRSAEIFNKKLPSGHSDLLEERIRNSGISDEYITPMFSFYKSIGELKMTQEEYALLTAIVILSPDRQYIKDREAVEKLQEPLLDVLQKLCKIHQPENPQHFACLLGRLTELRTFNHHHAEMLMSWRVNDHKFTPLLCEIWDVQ", "experiment": "qHTS assay for small molecule antagonists of farnesoid X receptor signaling (AID 588526; calls by dose curve; further: on the % scale 0 is the no-effect control and ±100 the full control effect)", "outline": "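Concentration-response titrations were fitted to the Hill equation for half-maximal inhibition and maximal response, with data normalised to 50 uM chenodeoxycholic acid and DMSO control wells. Cells: FXR-UAS-bla HEK293T, dialyzed FBS.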"}, "[12]": {"molecular_target": "Peroxisome proliferator-activated receptor gamma (Homo sapiens) (UniProt P37231)", "sequence (P37231 whole entry, looked up)": "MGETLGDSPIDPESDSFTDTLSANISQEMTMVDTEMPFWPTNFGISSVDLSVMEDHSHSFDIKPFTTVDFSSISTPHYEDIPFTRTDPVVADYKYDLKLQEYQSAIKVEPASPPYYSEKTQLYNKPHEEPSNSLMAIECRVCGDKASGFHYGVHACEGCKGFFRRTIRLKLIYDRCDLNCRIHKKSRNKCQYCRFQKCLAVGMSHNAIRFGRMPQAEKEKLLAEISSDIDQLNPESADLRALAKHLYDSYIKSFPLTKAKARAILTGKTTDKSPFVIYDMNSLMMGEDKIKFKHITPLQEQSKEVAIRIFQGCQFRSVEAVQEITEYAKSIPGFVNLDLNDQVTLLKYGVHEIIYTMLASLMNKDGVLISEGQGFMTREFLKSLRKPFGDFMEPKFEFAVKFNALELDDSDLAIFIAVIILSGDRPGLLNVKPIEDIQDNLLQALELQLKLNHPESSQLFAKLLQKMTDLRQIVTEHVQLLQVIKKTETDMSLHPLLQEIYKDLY", "experiment": "qHTS assay for small molecule agonists of peroxisome proliferator-activated receptor gamma signaling (AID 588536; active means well fitted curve in the direction sought with a large enough effect in the signal ratio, with a control signal flat, not every such curve was filed as active; the % refers to the signal ratio)", "outline": "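HEK293 UAS-bla reporter line, 1% charcoal/dextran FBS; titration, 16 h, 37 C; CCF4 loading 2 h RT; fluorescence 460/530 nm. Normalized to rosiglitazone 2 uM = 100%, DMSO = 0%.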"}, "[13]": {"molecular_target": "Tumor necrosis factor (Homo sapiens) (UniProt P01375)", "sequence (P01375 whole entry, looked up)": "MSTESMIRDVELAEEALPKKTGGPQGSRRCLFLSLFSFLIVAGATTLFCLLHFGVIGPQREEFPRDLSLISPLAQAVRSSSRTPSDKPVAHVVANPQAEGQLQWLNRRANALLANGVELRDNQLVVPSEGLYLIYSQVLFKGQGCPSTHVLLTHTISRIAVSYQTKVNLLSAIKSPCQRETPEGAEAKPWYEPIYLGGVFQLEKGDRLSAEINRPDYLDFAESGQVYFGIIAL", "experiment": "qHTS assay to identify small molecules that stimulate Tumor Necrosis Factor-alpha (TNF-alpha) secretion (AID 651757; active means well fitted curve in the direction sought with a large enough effect in the signal ratio; the % refers to the signal ratio; further: 0% is about no effect)", "outline": "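Secreted TNF-alpha from compound-treated THP-1 cells (17 hrs, 37 C) was quantified with a homogeneous time-resolved fluorescence antibody assay.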"}, "[14]": {"experiment": "Confirmation and Secondary Assay for Modulators of Hemoglobin Beta Chain Splicing at IVS2 654 locus (AID 910); further: % of control where 0% means no effect", "outline": "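HeLa cells stably carrying EGFP interrupted by mutant beta-globin IVS2-654 intron (CMV-driven) were treated with compound for 2 days at 37C; corrected splicing was scored as total peak GFP intensity per well (488 nm excitation, 500-520 nm emission).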"}, "[15]": {"experiment": "Confirmation and Secondary Assay for Modulators of Hemoglobin Beta Chain Splicing at IVS2 705 locus (AID 930); further: % of control where 0% means no effect", "outline": "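Stable HeLa line with EGFP disrupted by mutant beta-globin intron 2 (705). Overnight attachment, then 2 days of compound at 37C, 5% CO2. Signal: peak GFP intensity summed over objects 5-250 µm.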"}, "[16]": {"experiment": "NFAT Signaling Pathway (AID 444; active means well fitted curve in either direction with a large enough effect, not every such curve was filed as active;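 further: carbachol stimulus at about its EC50 of 1 µM final; on the % scale 0 is the no-effect control and ±100 the full control effect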)", "conditions": "Jurkat NFAT-bla M1, carbachol, beta-lactamase ratio, 5 h", "outline": "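Jurkat cells carrying an NFAT-driven β-lactamase reporter and co-transfected muscarinic M1 receptor were treated with compound plus carbachol (1 uM final, an EC50 level) for 5 h at 37 °C. CCF4 loading followed for 1 h at RT; 460/530 nm ratio gave %activity.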"}, "[17]": {"experiment": "Confirmatory qHTS for VERO E6 Cytotoxicity Assay: Counterscreen for SARS-CoV-2 CPE Assay (AID 1508605; calls by dose curve; further: on the % scale 0 is the no-effect control and ±100 the full control effect; nearly all actives have a fitted effect of over 60% in size)"}, "[18]": {"experiment": "qHTS profiling of the MIPE4 collection as inhibitors of Plasmodium falciparum (DD2) proliferation (AID 743345; call rule not given here)", "conditions": "P. falciparum Dd2 in erythrocytes, SYBR Green DNA, 72 h; at 28.5 µM (top of the series) unless noted", "outline": "(§1)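 Erythrocytes infected with P. falciparum (0.3% parasitemia, 2.5% hematocrit) incubated with compounds 72 h at 37 C, 5% CO2. Lysis with saponin/Triton buffer containing SYBR Green I, overnight at room temperature in the dark; DNA fluorescence (485/535 nm) normalised to 0.29 uM artemisinin and DMSO.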"}, "[19]": {"experiment": "qHTS profiling of the MIPE4 collection as inhibitors of Plasmodium falciparum (DD2) proliferation (Rep 2) (AID 743346; call rule not given here)", "conditions": "P. falciparum Dd2 in erythrocytes, SYBR Green DNA, 72 h; at 28.5 µM (top of the series) unless noted", "outline": "as §1"}},
  "note": "Results filed as inconclusive are left out. The source made the active and inactive calls. Unless noted, the call rests on the fitted dose curve; in most records, active means well fitted curve in the direction sought with a large enough effect; inconclusive means small, poorly fitted or top-dose-only effect, or another doubt; inactive means no such curve, though single readings can be large; an effect the other way counts as inactive or inconclusive.",
  "data": [
    {"smiles": "CN(CC[C@H](N)CC(=O)N[C@H]1C=C[C@@H](n2ccc(N)nc2=O)O[C@@H]1C(=O)O)C(=N)N", "values": [
      {"measurement": "outcome", "setting": "HEK293T", "result": "inactive [at 9.27 µM]"}
    ]},
    {"smiles": "CC(C)=CCC[C@]1(C)C=Cc2c(O)c3c(c(CC=C(C)C)c2O1)O[C@]12C(=C[C@@H]4CC1C(C)(C)O[C@@]2(C/C=C(/C)C(=O)O)C4=O)C3=O", "values": [
      {"measurement": "Potency", "setting": "[1]", "result": "9870 nM (active)"},
      {"measurement": "Potency", "setting": "[2]", "result": "1560 nM (active)"},
      {"measurement": "Potency", "setting": "[3]", "result": "2480 nM (active)"},
      {"measurement": "Potency", "setting": "[4]", "result": "1000 nM (active)"},
      {"measurement": "Potency", "setting": "[5]", "result": "7080 nM (active)"}
    ]},
    {"smiles": "C/C(=C\\c1csc(C)n1)[C@@H]1C[C@@H]2O[C@@H]2CCC[C@H](C)[C@H](O)[C@@H](C)C(=O)C(C)(C)[C@@H](O)CC(=O)O1", "values": [
      {"measurement": "Potency", "setting": "[6]", "result": "121 nM (active)"}
    ]},
    {"smiles": "Cc1sc2c(c1C)C(c1ccc(Cl)cc1)=N[C@@H](CC(=O)Nc1ccc(O)cc1)c1nnc(C)n1-2", "values": [
      {"measurement": "Potency", "setting": "[7]", "result": "inactive"}
    ]},
    {"smiles": "CC[C@H]1/C=C\\C=C/C[C@@H](C)[C@H](O)[C@@](C)(O)C(=O)[C@@H](C)[C@H](O)[C@@H](C)C(=O)[C@@H](C)[C@H](O)[C@@H](C)/C=C\\C(=O)O[C@@H]2[C@H](C)[C@H](CC1)O[C@]1(CC[C@H](C)[C@H](C[C@@H](C)O)O1)[C@H]2C", "values": [
      {"measurement": "Potency", "setting": "[8]", "result": "5780 nM (active)"}
    ]},
    {"smiles": "COC(=O)c1ccccc1C(=O)OC", "values": [
      {"measurement": "outcome", "setting": "[9]", "result": "inactive"},
      {"measurement": "Potency", "setting": "[10]", "result": "inactive"},
      {"measurement": "Potency", "setting": "[11]", "result": "inactive"},
      {"measurement": "outcome", "setting": "[12]", "result": "inactive"},
      {"measurement": "outcome", "setting": "[13]", "result": "inactive"}
    ]},
    {"smiles": "CCN(CC)/[N+]([O-])=N/O", "values": [
      {"measurement": "Potency", "setting": "[14]", "result": "inactive"},
      {"measurement": "outcome", "setting": "[15]", "result": "inactive"}
    ]},
    {"smiles": "CN1CC[C@@]23CCCC[C@@H]2[C@@H]1Cc1ccc(O)cc13", "values": [
      {"measurement": "activity change, negative = inhibition", "setting": "[16]; at 17.2 µM (top of the series)", "result": "-12.7% (inactive)"},
      {"measurement": "activity change, negative = inhibition", "setting": "[16]; at 38 µM (top of the series)", "result": "-7.37% (inactive)"}
    ]},
    {"smiles": "C[N+](C)(C)CC(=O)[O-]", "values": [
      {"measurement": "Potency", "setting": "[14]", "result": "inactive"},
      {"measurement": "outcome", "setting": "[15]", "result": "inactive"}
    ]},
    {"smiles": "CCCCCCCCCCCCc1ccc(S(=O)(=O)Nc2nncs2)cc1", "values": [
      {"measurement": "Potency", "setting": "[17]", "result": "inactive"}
    ]},
    {"smiles": "COc1ccc(C2(C#N)CCC(C(=O)O)CC2)cc1OC1CCCC1", "note": "(stereo unspecified)", "values": [
      {"measurement": "parasite growth remaining, % of DMSO control (lower = more inhibition)", "setting": "[18]", "result": 101, "unit": "%"},
      {"measurement": "parasite growth, % of control (lower = inhibition)", "setting": "[19]", "result": 88.4, "unit": "%"}
    ]},
    {"smiles": "CCOC(=O)c1c(CSc2ccccc2)n(C)c2cc(Br)c(O)c(CN(C)C)c12", "values": [
      {"measurement": "Potency", "setting": "[17]", "result": "inactive"}
    ]},
    {"smiles": "CN1[C@H]2CC(OC(=O)[C@@H](CO)c3ccccc3)C[C@H]1[C@H]1O[C@H]12", "note": "(stereo partly specified)", "values": [
      {"measurement": "parasite growth remaining, % of DMSO control (lower = more inhibition)", "setting": "[18]", "result": 107, "unit": "%"},
      {"measurement": "parasite growth, % of control (lower = inhibition)", "setting": "[19]", "result": 72.3, "unit": "%"}
    ]}
  ]
}
